The target in experiment [1] is POU1 (OCT1 POU domain) (human, UniProt P14859 260-458). The experiment in a line: EMSA-SELEX-seq; no BOB1; 20 mM Tris-HCl pH 7.6, 140 mM NaCl, 10% glycerol, 0.5 mM EDTA, 0.05% Triton X-100, 0.1 mg/mL BSA, 0.1 mg/mL poly(dI-dC), 5 mM DTT, room temperature, 20 min; high values mean tight binding. The note with it: protein: recombinant; dsDNA, one strand shown. The essentials: (§1)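 A double-stranded random 35-nt library (300 ng, PCR-amplified) was incubated with 30 ng tagged POU-domain protein, with or without 28 ng coactivator protein, in 20 μL Tris–HCl pH 7.6 binding buffer for 20 min at RT. The proteins had been expressed in E. coli BL21, purified under denaturing conditions and renatured. Complex bands from native 6% PAGE were eluted and PCR-amplified over four rounds, then sequenced on Illumina. For binding preference, the percentage of sequenced 8-mers matching a motif pattern was calculated.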
POU1 (OCT1 POU domain), sequence (P14859 260-458): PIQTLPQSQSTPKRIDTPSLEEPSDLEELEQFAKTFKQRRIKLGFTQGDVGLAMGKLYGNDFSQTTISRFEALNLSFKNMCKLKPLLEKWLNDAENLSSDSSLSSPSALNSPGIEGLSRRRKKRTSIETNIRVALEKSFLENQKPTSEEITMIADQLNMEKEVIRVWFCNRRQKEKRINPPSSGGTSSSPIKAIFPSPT
Background: In EMSA bound probe runs differently from free probe, usually more slowly.

Experiment [2] concerns the target T1, POU2 (OCT2 POU domain) (human, UniProt P09086 175-386).
T1 sequence: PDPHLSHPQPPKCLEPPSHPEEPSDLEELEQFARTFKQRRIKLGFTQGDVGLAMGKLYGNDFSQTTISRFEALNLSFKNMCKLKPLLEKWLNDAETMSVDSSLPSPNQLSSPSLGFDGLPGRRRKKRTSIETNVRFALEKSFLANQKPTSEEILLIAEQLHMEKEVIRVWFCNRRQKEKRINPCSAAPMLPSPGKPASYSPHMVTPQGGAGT
The description is as above. The conditions noted are these: protein: recombinant; dsDNA, one strand shown. The method in brief:
as §1

The target in experiment [3] is POU1 (OCT1 POU domain);BOB1 (OBF1, OCA-B) (human;human, UniProt P14859;Q16633 260-458;1-256, |). The experiment can be described thus: EMSA-SELEX-seq; with BOB1 (ternary complex band); 20 mM Tris-HCl pH 7.6, 140 mM NaCl, 10% glycerol, 0.5 mM EDTA, 0.05% Triton X-100, 0.1 mg/mL BSA, 0.1 mg/mL poly(dI-dC), 5 mM DTT, room temperature, 20 min; high values mean tight binding. The note with it: protein: recombinant;recombinant; copies: 1;1; dsDNA, one strand shown. The method in brief:
as §1

In experiment [4] the target is T2, POU2 (OCT2 POU domain);BOB1 (OBF1, OCA-B) (human;human, UniProt P09086;Q16633 175-386;1-256, |).
T2 sequence 1: T1 sequence
T2 sequence 2: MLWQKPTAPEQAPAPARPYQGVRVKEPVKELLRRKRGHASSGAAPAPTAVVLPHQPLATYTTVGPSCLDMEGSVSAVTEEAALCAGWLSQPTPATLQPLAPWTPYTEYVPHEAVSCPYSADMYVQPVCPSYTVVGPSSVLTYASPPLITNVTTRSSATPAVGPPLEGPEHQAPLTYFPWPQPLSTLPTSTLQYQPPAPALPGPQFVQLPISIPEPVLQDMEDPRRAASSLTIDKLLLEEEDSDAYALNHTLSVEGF
The description is as above. The conditions noted are these: protein: recombinant;recombinant; copies: 1;1; dsDNA, one strand shown. The essentials: as §1

Take AACTCAAT: the binding signal in experiment [1] is 0.0378 % of ANNNNAAN 8-mers; in experiment [2], 0.0437 % of ANNNNAAN 8-mers; in experiment [3], 0.0289 % of ANNNNAAN 8-mers; in experiment [4], 0.0314 % of ANNNNAAN 8-mers.
For ACGGCAAA, the binding signal in experiment [1] was 0.0328 % of ANNNNAAN 8-mers; in experiment [2], 0.0305 % of ANNNNAAN 8-mers; in experiment [3], 0.0445 % of ANNNNAAN 8-mers; in experiment [4], 0.0371 % of ANNNNAAN 8-mers.
For ATACTAAC, in that order: 0.0347 % of ANNNNAAN 8-mers, 0.0293 % of ANNNNAAN 8-mers, 0.0304 % of ANNNNAAN 8-mers and 0.0396 % of ANNNNAAN 8-mers.
Consider ACTCCAAG, for which the binding signal is 0.0191 % of ANNNNAAN 8-mers in experiment [1], 0.0196 % of ANNNNAAN 8-mers in experiment [2], 0.0195 % of ANNNNAAN 8-mers in experiment [3] and 0.0124 % of ANNNNAAN 8-mers in experiment [4].
In the case of AGCCAAAT, the binding signal in experiment [1] is 0.0858 % of ANNNNAAN 8-mers; in experiment [2], 0.0702 % of ANNNNAAN 8-mers; in experiment [3], 0.167 % of ANNNNAAN 8-mers; in experiment [4], 0.0892 % of ANNNNAAN 8-mers.
For ACACTAAC, the binding signal is 0.0137 % of ANNNNAAN 8-mers in experiment [1], 0.0132 % of ANNNNAAN 8-mers in experiment [2], 0.0117 % of ANNNNAAN 8-mers in experiment [3] and 0.014 % of ANNNNAAN 8-mers in experiment [4].
On the same counts, the results for ACCGCAAT are 0.0164 % of ANNNNAAN 8-mers, 0.019 % of ANNNNAAN 8-mers, 0.0199 % of ANNNNAAN 8-mers and 0.0264 % of ANNNNAAN 8-mers.
As for AAAGAAAA, the binding signal in experiment [1] was 0.0988 % of ANNNNAAN 8-mers; in experiment [2], 0.0892 % of ANNNNAAN 8-mers; in experiment [3], 0.132 % of ANNNNAAN 8-mers; in experiment [4] it was 0.0693 % of ANNNNAAN 8-mers.
On the same counts, the results for ACATAAAT are 0.23 % of ANNNNAAN 8-mers, 0.251 % of ANNNNAAN 8-mers, 0.117 % of ANNNNAAN 8-mers and 0.177 % of ANNNNAAN 8-mers.
For AACTTAAT, in that order: 0.0995 % of ANNNNAAN 8-mers, 0.117 % of ANNNNAAN 8-mers, 0.0613 % of ANNNNAAN 8-mers and 0.0677 % of ANNNNAAN 8-mers.
On the same counts, the results for ACACGAAA are 0.0332 % of ANNNNAAN 8-mers, 0.027 % of ANNNNAAN 8-mers, 0.0386 % of ANNNNAAN 8-mers and 0.0215 % of ANNNNAAN 8-mers.
In the case of AGCCCAAT, the binding signal in experiment [1] was 0.0168 % of ANNNNAAN 8-mers; in experiment [2] it was 0.019 % of ANNNNAAN 8-mers; in experiment [3] it was 0.0226 % of ANNNNAAN 8-mers; in experiment [4], 0.0231 % of ANNNNAAN 8-mers.
For ATGAAAAG, in that order: 0.135 % of ANNNNAAN 8-mers, 0.106 % of ANNNNAAN 8-mers, 0.175 % of ANNNNAAN 8-mers and 0.0867 % of ANNNNAAN 8-mers.
On the same counts, the results for AAGGTAAC are 0.0313 % of ANNNNAAN 8-mers, 0.0293 % of ANNNNAAN 8-mers, 0.0234 % of ANNNNAAN 8-mers and 0.0322 % of ANNNNAAN 8-mers.
ATAAGAAC: the binding signal in experiment [1] is 0.0362 % of ANNNNAAN 8-mers; in experiment [2], 0.0518 % of ANNNNAAN 8-mers; in experiment [3], 0.0332 % of ANNNNAAN 8-mers; in experiment [4], 0.0438 % of ANNNNAAN 8-mers.
Turning to AAATTAAT, the binding signal in experiment [1] was 0.415 % of ANNNNAAN 8-mers; in experiment [2], 0.478 % of ANNNNAAN 8-mers; in experiment [3], 0.244 % of ANNNNAAN 8-mers; in experiment [4], 0.287 % of ANNNNAAN 8-mers.
Regarding ACCTAAAA, the binding signal was 0.021 % of ANNNNAAN 8-mers in experiment [1], 0.0311 % of ANNNNAAN 8-mers in experiment [2], 0.0254 % of ANNNNAAN 8-mers in experiment [3] and 0.0157 % of ANNNNAAN 8-mers in experiment [4].
For AACGCAAA, the binding signal in experiment [1] was 0.147 % of ANNNNAAN 8-mers; in experiment [2], 0.0978 % of ANNNNAAN 8-mers; in experiment [3], 0.266 % of ANNNNAAN 8-mers; in experiment [4], 0.229 % of ANNNNAAN 8-mers.
With ATATCAAG, the binding signal in experiment [1] was 0.0641 % of ANNNNAAN 8-mers; in experiment [2] it was 0.0552 % of ANNNNAAN 8-mers; in experiment [3], 0.0453 % of ANNNNAAN 8-mers; in experiment [4], 0.0479 % of ANNNNAAN 8-mers.
In the case of ATTGCAAT, the binding signal in experiment [1] was 0.0561 % of ANNNNAAN 8-mers; in experiment [2], 0.061 % of ANNNNAAN 8-mers; in experiment [3], 0.0523 % of ANNNNAAN 8-mers; in experiment [4], 0.0479 % of ANNNNAAN 8-mers.
Take AGGGAAAT: the binding signal is 0.549 % of ANNNNAAN 8-mers in experiment [1], 0.365 % of ANNNNAAN 8-mers in experiment [2], 0.963 % of ANNNNAAN 8-mers in experiment [3] and 0.713 % of ANNNNAAN 8-mers in experiment [4].
As for AAGGAAAG, the binding signal in experiment [1] is 0.0576 % of ANNNNAAN 8-mers; in experiment [2], 0.0524 % of ANNNNAAN 8-mers; in experiment [3] it was 0.0792 % of ANNNNAAN 8-mers; in experiment [4], 0.0644 % of ANNNNAAN 8-mers.
For ACCAAAAG, in that order: 0.0236 % of ANNNNAAN 8-mers, 0.0196 % of ANNNNAAN 8-mers, 0.0273 % of ANNNNAAN 8-mers and 0.019 % of ANNNNAAN 8-mers.
On the same counts, the results for AGTGTAAT are 0.085 % of ANNNNAAN 8-mers, 0.104 % of ANNNNAAN 8-mers, 0.0679 % of ANNNNAAN 8-mers and 0.0867 % of ANNNNAAN 8-mers.
On the same counts, the results for AAACCAAC are 0.0206 % of ANNNNAAN 8-mers, 0.0104 % of ANNNNAAN 8-mers, 0.0199 % of ANNNNAAN 8-mers and 0.0215 % of ANNNNAAN 8-mers.
Regarding AACCTAAT, the binding signal is 0.0534 % of ANNNNAAN 8-mers in experiment [1], 0.0875 % of ANNNNAAN 8-mers in experiment [2], 0.0386 % of ANNNNAAN 8-mers in experiment [3] and 0.0438 % of ANNNNAAN 8-mers in experiment [4].
For ACATTAAA, in that order: 0.104 % of ANNNNAAN 8-mers, 0.125 % of ANNNNAAN 8-mers, 0.0624 % of ANNNNAAN 8-mers and 0.0611 % of ANNNNAAN 8-mers.
On to AAGGAAAT, for which the binding signal in experiment [1] was 0.199 % of ANNNNAAN 8-mers; in experiment [2] it was 0.157 % of ANNNNAAN 8-mers; in experiment [3], 0.288 % of ANNNNAAN 8-mers; in experiment [4], 0.171 % of ANNNNAAN 8-mers.
AAGTTAAG: the binding signal in experiment [1] is 0.0568 % of ANNNNAAN 8-mers; in experiment [2] it was 0.0742 % of ANNNNAAN 8-mers; in experiment [3], 0.0539 % of ANNNNAAN 8-mers; in experiment [4], 0.0636 % of ANNNNAAN 8-mers.
On the same counts, the results for AGTTAAAT are 0.219 % of ANNNNAAN 8-mers, 0.213 % of ANNNNAAN 8-mers, 0.217 % of ANNNNAAN 8-mers and 0.127 % of ANNNNAAN 8-mers.

Values taken from publication PMC10812921, “Transcriptional Coactivator BOB1 (OBF1, OCA-B) Modulates the Specificity of DNA Recognition by the POU-Domain Factors OCT1 and OCT2 in a Monomeric Configuration”.
